The values below come from PubChem BioAssay.

The term inhibition denotes the relative decrease from the control value, in per cent. As a reminder, the remaining activity is the signal under treatment as a percentage of the control signal. In general, viability refers to the share of living cells, or the viability signal relative to a control. By AC50 is commonly meant the midpoint of the concentration-response curve, whichever way the signal moves.

Experiment [1] in a line: compounds altering circadian rhythm period length – cell-based, LOPAC library, luminescence reporter (AID 2774).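 Also: values are relative to mean of DMSO wells on each plate.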 Conditions: circadian reporter cells, at 7 µM, actives lie on both sides.
Experiment [2] deals with Hepatitis C virus NS3 helicase. In words: blockers of NS3h binding to ssDNA – biochemical, fluorescence polarization, LOPAC1280 library, primary screen (AID 687035; in the data active = inhibition above about 37%). To be noted: Purified HCV NS3 helicase, Cy5-dT15 ssDNA binding fluorescence polarization; stronger effect = higher value; concentration not given here. On the technique in general: Fluorescence polarisation rises when a labelled molecule tumbles more slowly, as on binding a larger partner.

The nature of experiment [3]: compounds altering Cy5-DNA-NS3h complex signal – biochemical, LOPAC1280, artefact control for HCV NS3 helicase inhibitor project (AID 687037). To be noted: Cy5-DNA-NS3h complex fluorescence interference counterscreen.
Experiment [4] deals with 6-phosphogluconate dehydrogenase, decarboxylating (Homo sapiens) (UniProt P52209). In words: inhibition of human phosphogluconate dehydrogenase – biochemical, recombinant enzyme, NADPH absorbance, primary screen (AID 1159550;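 active = at least 20% inhibition of 6-phosphogluconate dehydrogenase activity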). Conditions: recombinant 6PGD, NADPH absorbance 341 nm; at 10 µM; stronger effect = higher value.
Experiment [5] has as its system Aerobactin synthetase IucA (Klebsiella pneumoniae, hypervirulent). In words: biochemical IucA inhibition screen of LOPAC library by absorbance (AID 1346212).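 Also: 100% = no compound wells and 0% = no enzyme wells.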 Conditions: IucA enzyme assay, absorbance (OD) readout; stronger effect = lower value;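 tested at 8 µM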.
Experiment [6] is described as follows: viability loss in pontine glioma line – cell-based, SU-DIPG-XIII, MIPE4.0, CellTiter-Glo, qHTS, dose response (AID 1347061; cut-off not given, nearly all actives have AC50 up to about 37 µM;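 also: cells exposed to compound for 48 hours before readout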). To be noted: CellTiter-Glo ATP luminescence. In general terms: In ATP-based viability assays light output follows the ATP content of the culture.
Experiment [7] can be described thus: viability loss in pontine glioma line – cell-based, JHH-DIPG-1, MIPE4.0, CellTiter-Glo, qHTS, dose response (AID 1347062; cut-off not given, nearly all actives have AC50 up to about 27 µM). To be noted: JHH-DIPG-1 viability, CellTiter-Glo ATP luminescence.
The nature of experiment [8]: viability loss in pontine glioma line – cell-based, SU-DIPG-IV, MIPE4.0, CellTiter-Glo, qHTS, dose response (AID 1347063; cut-off not given, nearly all actives have AC50 up to about 30 µM;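 also: compound exposure lasted 48 hours before the viability readout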). To be noted: CellTiter-Glo ATP luminescence.
The nature of experiment [9]: growth inhibition of DIPG cells – cell-based, MIPE4.0 library, CellTiter-Glo luminescence, qHTS (AID 1347066; cut-off not given, nearly all actives have AC50 up to about 30 µM;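 also: cells exposed to compound for 48 hours before readout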). To be noted: SU-DIPG-VI viability, CellTiter-Glo ATP luminescence.
Experiment [10] is described as follows: viability loss with induced miR-34 in A549 – imaging, A549 dox-inducible miR-34, nuclei and caspase counts, primary screen (AID 1347080;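 active = compounds whose cell count with miR-34 switched on is under 0.7 times the count with it off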). To be noted: A549 miR-34 inducible, Hoechst nuclei count, 48 h.
The target of experiment [11] is NAD(+) hydrolase SARM1 (Homo sapiens) (UniProt Q6SZW1). The experiment can be described thus: blocking NAD cleavage by SARM1 SAM-TIR – cell lysate, NAD-Glo luminescence (AID 1508614;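 active = compound whose remaining NAD level is above about 45 nM, limit read from the data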;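 also: higher remaining NAD means stronger inhibition of SARM1 NADase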). Conditions: SAM-TIR HEK293T lysate NADase, at 1 µM, stronger effect = higher value.
Experiment [12] concerns the target Mitogen-activated protein kinase 7 (Homo sapiens) (UniProt Q13164). The experiment can be described thus: Gal4-ERK5 driven luciferase induction – cell-based, HTS, primary screen (AID 1508626;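 active = luciferase signal above three times the same-plate solvent-only control wells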;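 also: luciferase driven by Gal4-ERK5 fusion binding five Gal4 sites before minimal TATA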). Conditions: HeLa Gal4-ERK5 transactivation, 18 h, at 5 µM, stronger effect = higher value.
The nature of experiment [13]: galactose survival enhancers in mitochondrial complex I cybrids – cell-based, galactose medium, ATP luminescence, primary screen (AID 1645843;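 active = z-score of at least 1.8 in each of two replicates, scored against plate mean and spread of sample wells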;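 also: positive z means more ATP and so rescue of galactose-driven cybrid death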). Conditions: complex I mutant cybrid cells, 72 h, stronger effect = higher value.
Experiment [14] has as its system Aerobactin synthetase IucA (Klebsiella pneumoniae hvKP1). In words: IucA enzyme inhibition, primary screen, biochemical, Spectrum library (AID 1346200).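 Also: 100% = wells without compound and 0% = wells lacking enzyme.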 Conditions: malachite green pyrophosphate, A620, at 8 µM, stronger effect = lower value.
The nature of experiment [15]: P. berghei load reduction in hepatocytes – cell-based, HepG2, luciferase luminescence, HepG2 viability, primary screen (AID 624349; in the data active = parasite load remaining mostly below about 12%, no sharp cut-off; inactive = mostly above about 10%;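 also: 100% = mean of DMSO negative control wells on the same plate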). To be noted: P. berghei liver stage in HepG2, luciferase luminescence, concentration not given here; parasite load remaining: stronger effect = lower value; viability: measured here: HepG2 viability without parasites.
Experiment [16] is described as follows: blockers of cellular phospholipid synthesis – cell-based, LOPAC library, screen 4, primary screen (AID 1347384). Conditions: animal cells, phospholipid biosynthesis inhibition screen; at 10 µM.
Experiment [17] is described as follows: viability loss in pontine glioma line – cell-based, SU-DIPG-XVII, MIPE5.0, CellTiter-Glo, qHTS, dose response (AID 1347060; cut-off not given, nearly all actives have AC50 up to about 26 µM). To be noted: CellTiter-Glo ATP luminescence.
Experiment [18] is described as follows: viability loss in pontine glioma line – cell-based, SU-DIPG-XIII, MIPE5.0, CellTiter-Glo, qHTS, dose response (AID 1347064; cut-off not given, nearly all actives have AC50 up to about 23 µM). Conditions: CellTiter-Glo ATP luminescence.
Experiment [19] is described as follows: viability loss in pontine glioma line – cell-based, SU-DIPG-XXV, MIPE5.0, CellTiter-Glo, qHTS, dose response (AID 1347065; cut-off not given, nearly all actives have AC50 up to about 26 µM;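 also: cells exposed to compound for 48 hours before ATP readout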). To be noted: CellTiter-Glo ATP luminescence.
Experiment [20] is described as follows: JHH-DIPG-1 glioma cell viability, MIPE5.0 library, CellTiter-Glo luminescence, qHTS (AID 1347067; cut-off not given, nearly all actives have AC50 up to about 26 µM;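 also: cells exposed to compound for 48 hours before readout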). To be noted: JHH-DIPG-1 glioma viability, CellTiter-Glo ATP luminescence.
Experiment [21] in a line: growth inhibition of DIPG cells – cell-based, MIPE5.0 library, qHTS (AID 1347068; cut-off not given, nearly all actives have IC50 up to about 30 µM). To be noted: SU-DIPG-XXV viability.
A short description of experiment [22]: MELAS cybrid and Rieske KO viability enhancers – cell-based, MELAS cybrids, Rieske KO mouse fibroblasts, CellTiter-Glo, primary screen (AID 1508586;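 active = mean z-score across replicates of 1.96 or higher in either the MELAS or the Rieske mutant cell line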;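 also: z relative to plate mean and SD of compound and empty wells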). To be noted: low glucose.
Experiment [23] can be described thus: blockers of polyQ-driven CASP3 activation – cell-based (AID 1583). Conditions: polyglutamine-induced caspase-3 activation, cell assay; stronger effect = higher value;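 tested at 10 µM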.
Experiment [24] in a line: yeast 75Q aggregation reduction – 75Q-TubU reporter (AID 1593). Conditions: Yeast 75Q polyglutamine aggregation reporter.
Experiment [25] can be described thus: restoration of touch response, mutant HTT neurons – whole organism, C. elegans mechanosensory neurons, N-terminal huntingtin (AID 1599). Conditions: C. elegans polyQ-huntingtin mechanosensory neurons, stronger effect = higher value.
The nature of experiment [26]: blockers of cytochrome c efflux from mitochondria – biochemical, purified mitochondria (AID 1603).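 Also: mouse liver mitochondria challenged with calcium chloride; signal normalized to the plate average as 100%.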 To be noted: stronger effect = lower value.
Experiment [27] in a line: polyglutamine aggregate formation blockers (AID 1604). To be noted: polyglutamine-induced protein aggregation inhibition assay; stronger effect = higher value; tested at 2.5 µM.
A short description of experiment [28]: glutamate transport activators, MN-1 cells, MN-1 cell line (AID 1612).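 Also: tested at 1 µM final; 0% = mean of DMSO vehicle wells on each plate; positive means more glutamate uptake than control and negative means less.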 To be noted: MN-1 motor neuron cells, stronger effect = higher value.
The nature of experiment [29]: 75Q-TubH aggregate inhibition, S. cerevisiae, yeast (AID 1616). Conditions: S. cerevisiae 75Q-TubH polyglutamine aggregation suppression; stronger effect = higher value.
[30] abbreviates: measured here: relative caspase fold change +Dox/-Dox.
Setting [31] is: measured here: total cells with miR-34 induction, stronger effect = lower value.
Setting [32] is: measured here: total cells without miR-34 induction.

Results filed as inconclusive are left out. For some of these results: Entries with a potency or affinity are not part of this list. Active and inactive are the calls of the source. Unless noted, no rule for the calls is given here.

Mitogen-activated protein kinase 7 (Homo sapiens), sequence (Q13164 whole entry, looked up, the tested form may be a part): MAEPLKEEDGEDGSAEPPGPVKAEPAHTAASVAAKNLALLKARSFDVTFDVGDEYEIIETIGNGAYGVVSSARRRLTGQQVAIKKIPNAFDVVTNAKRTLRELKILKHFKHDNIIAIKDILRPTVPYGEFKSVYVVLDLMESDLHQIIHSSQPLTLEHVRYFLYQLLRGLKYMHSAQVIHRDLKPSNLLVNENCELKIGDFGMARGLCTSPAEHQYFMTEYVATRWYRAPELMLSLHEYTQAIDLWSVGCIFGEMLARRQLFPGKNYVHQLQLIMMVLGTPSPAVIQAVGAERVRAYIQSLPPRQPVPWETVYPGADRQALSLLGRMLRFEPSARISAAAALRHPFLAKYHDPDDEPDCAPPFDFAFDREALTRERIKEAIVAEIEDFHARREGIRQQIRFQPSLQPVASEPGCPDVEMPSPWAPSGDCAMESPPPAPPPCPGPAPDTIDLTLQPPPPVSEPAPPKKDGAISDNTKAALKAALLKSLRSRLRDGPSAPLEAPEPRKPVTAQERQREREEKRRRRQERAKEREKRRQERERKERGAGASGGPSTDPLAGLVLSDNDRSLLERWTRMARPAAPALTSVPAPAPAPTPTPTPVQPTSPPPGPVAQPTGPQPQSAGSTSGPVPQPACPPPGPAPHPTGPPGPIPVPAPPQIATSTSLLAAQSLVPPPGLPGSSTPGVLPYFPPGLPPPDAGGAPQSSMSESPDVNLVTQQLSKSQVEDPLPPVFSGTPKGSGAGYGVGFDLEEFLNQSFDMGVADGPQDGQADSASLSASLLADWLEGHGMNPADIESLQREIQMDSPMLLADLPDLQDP
6-phosphogluconate dehydrogenase, decarboxylating (Homo sapiens), sequence (P52209 whole entry, looked up): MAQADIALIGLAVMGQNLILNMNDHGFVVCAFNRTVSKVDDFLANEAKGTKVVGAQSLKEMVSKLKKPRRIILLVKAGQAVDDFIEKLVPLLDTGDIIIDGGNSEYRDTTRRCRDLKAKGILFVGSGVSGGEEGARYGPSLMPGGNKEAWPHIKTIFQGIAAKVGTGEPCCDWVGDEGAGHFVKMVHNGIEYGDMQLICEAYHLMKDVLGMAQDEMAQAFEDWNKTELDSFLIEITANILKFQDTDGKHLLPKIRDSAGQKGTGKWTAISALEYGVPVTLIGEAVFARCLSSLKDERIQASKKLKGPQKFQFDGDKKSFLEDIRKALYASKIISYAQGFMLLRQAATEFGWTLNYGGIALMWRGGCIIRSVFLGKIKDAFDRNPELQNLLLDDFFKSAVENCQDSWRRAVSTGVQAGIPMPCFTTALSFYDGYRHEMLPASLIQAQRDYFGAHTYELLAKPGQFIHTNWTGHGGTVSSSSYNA
NAD(+) hydrolase SARM1 (Homo sapiens), sequence (Q6SZW1 whole entry, looked up, the tested form may be a part): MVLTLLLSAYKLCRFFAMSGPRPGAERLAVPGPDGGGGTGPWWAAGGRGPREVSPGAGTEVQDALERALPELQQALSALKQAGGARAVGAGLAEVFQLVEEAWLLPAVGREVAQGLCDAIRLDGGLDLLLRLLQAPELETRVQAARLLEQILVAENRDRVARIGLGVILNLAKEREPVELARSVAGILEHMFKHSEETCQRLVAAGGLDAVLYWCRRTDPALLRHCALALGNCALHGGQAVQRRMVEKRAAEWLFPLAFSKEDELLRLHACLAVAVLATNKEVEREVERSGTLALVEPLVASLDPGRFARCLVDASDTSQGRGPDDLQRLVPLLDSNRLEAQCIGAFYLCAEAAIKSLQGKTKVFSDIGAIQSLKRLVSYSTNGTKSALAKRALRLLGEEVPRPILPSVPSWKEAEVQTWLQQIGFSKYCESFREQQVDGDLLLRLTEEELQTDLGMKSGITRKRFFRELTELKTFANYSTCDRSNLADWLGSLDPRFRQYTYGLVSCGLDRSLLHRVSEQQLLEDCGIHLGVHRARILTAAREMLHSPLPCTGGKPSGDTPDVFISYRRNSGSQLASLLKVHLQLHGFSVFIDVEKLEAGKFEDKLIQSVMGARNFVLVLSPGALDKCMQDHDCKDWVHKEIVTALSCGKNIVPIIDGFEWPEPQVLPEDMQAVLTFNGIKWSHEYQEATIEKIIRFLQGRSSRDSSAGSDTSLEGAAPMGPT

`C[N+](C)(C)CC(=O)O`: in [1], the period change was -0.005 h (inactive). Also, the inhibition was -5% (inactive) in experiment [2] and 5.32% (inactive) in [4]. Moreover, in [3], the fluorescence ratio (interference) is 0.9 (inactive). Besides, in experiment [5], the remaining activity is 106% (inactive). Besides, the result in [6], in [7], in experiment [8] and in [9] was inactive. Also, the results for the fold change in [10] (stronger effect = lower value) and in experiment [10] (setting [30]) were 1.03 (inactive) and 1.89, respectively. Moreover, the cell count in experiment [10] (setting [31]) worked out at 9950; in experiment [10] (setting [32]), 9700. Further, the remaining NAD in experiment [11] is 10 nM (inactive). The luciferase signal in [12] is 268 AU (inactive). The z-score in [13] is 0.805 (inactive).

With `CSc1nc(NC(C)C)nc(NC(C)C)n1`, in experiment [4], the inhibition is -9.01% (inactive). For the same compound, the activity remaining in [14] is 98.6% (inactive). Further, the luciferase signal in experiment [12] was 60 AU (inactive).

With `CC(C)=CCOc1c2occc2cc2ccc(=O)oc12`, the parasite load remaining in experiment [15] is 18.8% (inactive). The same compound yielded a viability in experiment [15] of 92.7%. Besides, the inhibition in experiment [2] is -2% (inactive); in experiment [4] it was 4.77% (inactive). In addition, the fluorescence ratio (interference) in [3] was 1 (inactive). In addition, the activity remaining in [14] was 108% (inactive). For the same compound, the results for the fold change in experiment [10] (stronger effect = lower value) and in experiment [10] (setting [30]) were 1.08 (inactive) and 1.1, respectively. Further, the cell count in experiment [10] (setting [31]) was 8640; in [10] (setting [32]), 8010. Besides, the result in experiment [16] was inactive. In addition, the z-score in experiment [13] is 0.56 (inactive).

With `CC(C)C[C@H](CN)CC(=O)O`, the inhibition in [4] is 9.49% (inactive). In addition, the call in experiment [17], in experiment [6], in experiment [7], in experiment [8], in experiment [18] and in experiment [19] was inactive. Moreover, the outcome in experiment [9], in experiment [20] and in experiment [21] was inactive. The z-score in experiment [22] (MELAS cybrid survival, CellTiter-Glo 48 h, stronger effect = higher value) was -0.0671 (inactive); in experiment [22] (Rieske KO mouse fibroblast survival, CellTiter-Glo 72 h), 0.159. Besides, the remaining NAD in [11] is 10 nM (inactive).

With `CC(C)N1C(=O)c2ccccc2NS1(=O)=O`, the inhibition in experiment [4] is -1.1% (inactive). The activity remaining in experiment [14] was 106% (inactive). The luciferase signal in experiment [12] was 92 AU (inactive).

Regarding `N#C[C@H](O[C@@H]1O[C@H](CO[C@@H]2O[C@H](CO)[C@@H](O)[C@H](O)[C@H]2O)[C@@H](O)[C@H](O)[C@H]1O)c1ccccc1`, the inhibition in experiment [4] is -14.3% (inactive). In addition, the AC50 in experiment [6] was 23.5 µM (active); in experiment [8], 8.33 µM (active); in experiment [9], 20.9 µM (active). Further, the luciferase signal in experiment [12] is 56 AU (inactive).

Consider `CC[C@@]1(O)C[C@H](O[C@H]2C[C@H](N(C)C)[C@H](O)[C@H](C)O2)c2c(cc3c(c2O)C(=O)c2c(O)cccc2C3=O)[C@H]1C(=O)OC`, for which the inhibition in experiment [23] turned out to be 61.1%. In [24], this compound yielded a score of 0.65. In experiment [25], this compound had a rescue above control of 1.11. Moreover, the cytochrome c release ratio in [26] is 3.13. Besides, the inhibition of aggregation in experiment [27] worked out at 90.8%. Further, the glutamate uptake change in experiment [28] is -25.9%. In experiment [29], this compound yielded an aggregation suppression score of 0.115. In addition, in experiment [15], the parasite load remaining is 0.915% (inactive) and the viability worked out at 15.1%. Also, in [4], the inhibition is -8.44% (inactive). Besides, the activity remaining in experiment [14] was 107% (inactive). Moreover, the luciferase signal in experiment [12] is 5360 AU (active).
